Bioassay records from PubChem BioAssay.
The entries come from a sample that favours hits as a whole.
FXIIa inh: human FXIIa protease inhibitors, primary screen, biochemical, single well. Coagulation factor XII (Homo sapiens), P00748. AID 701, 2007. actives 0.2% (n = 33,000). purified human FXIIa, AMC substrate fluorescence, 2 h. inhibition, % at 10 µM; in the data active means inhibition above about 30%
Target sequence (P00748 20-372 limits assumed): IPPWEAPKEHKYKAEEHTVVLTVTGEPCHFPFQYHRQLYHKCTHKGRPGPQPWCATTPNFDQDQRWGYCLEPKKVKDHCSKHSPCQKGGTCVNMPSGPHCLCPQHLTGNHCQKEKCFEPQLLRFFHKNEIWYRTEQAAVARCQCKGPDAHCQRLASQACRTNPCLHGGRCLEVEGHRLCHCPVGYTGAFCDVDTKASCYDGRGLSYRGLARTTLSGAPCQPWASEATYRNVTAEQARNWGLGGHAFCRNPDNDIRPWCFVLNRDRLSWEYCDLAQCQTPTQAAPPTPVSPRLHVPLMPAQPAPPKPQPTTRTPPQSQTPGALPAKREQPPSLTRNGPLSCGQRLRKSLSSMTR
Target sequence (P00748 373-615 limits assumed): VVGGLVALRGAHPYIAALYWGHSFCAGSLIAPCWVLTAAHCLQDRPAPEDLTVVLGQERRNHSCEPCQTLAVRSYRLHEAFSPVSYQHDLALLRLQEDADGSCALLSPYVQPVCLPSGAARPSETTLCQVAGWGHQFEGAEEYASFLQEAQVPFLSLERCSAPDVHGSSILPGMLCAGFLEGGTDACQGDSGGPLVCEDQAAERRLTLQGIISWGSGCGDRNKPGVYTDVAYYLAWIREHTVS
FXIa single inh: human FXIa protease inhibitors, primary screen, biochemical, single compound per well. Coagulation factor XI (Homo sapiens), P03951. purified human FXIa, fluorogenic AMC substrate cleavage. inhibition, % at 10 µM. actives 0.3% (n = 33,000). AID 687, 2007;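 active means inhibition above 40% in the primary screen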
A number is an active result.

For Cc1ccc(OC(=O)c2ccc(Br)o2)cc1 the results were FXIIa inh inactive and FXIa single inh inactive.
For COC(=O)c1ccc(OCC(=O)c2ccccc2OC)cc1 the results were FXIIa inh inactive and FXIa single inh inactive.
COc1ccc(-n2cnnc2SCC(=O)Nc2nc(C)c(Cl)cc2Cl)cc1 was read as FXIIa inh inactive and FXIa single inh inactive.
O=C(O)Cn1c(SCc2cccc3ccccc23)nc2ccccc21 was read as FXIIa inh inactive and FXIa single inh inactive.
Screening O=C(c1ccccc1)N1CCN(C(=O)c2ccccc2)CC1 returned FXIIa inh inactive and FXIa single inh inactive.
Screening CC1CN(C)C(c2ccccc2)C(C)C12NC(=O)NC2=O (stereo not drawn) returned FXIIa inh inactive and FXIa single inh inactive.
Screening COc1ccc(CN2CC(C(=O)NCc3ccc4c(c3)OCO4)CC2=O)cc1 (stereo not drawn) returned FXIIa inh inactive and FXIa single inh inactive.
Screening COC(=O)CSc1nnc(C)n1-c1cccc(OC)c1 returned FXIIa inh inactive and FXIa single inh 43.3.
Screening O=c1nc(-c2ccccc2)c2cc(Cl)ccc2[nH]1 returned FXIIa inh inactive and FXIa single inh 103.
CCc1ccccc1NC(=O)Cn1nc(C(F)(F)F)c2c1CCC2 was read as FXIIa inh inactive and FXIa single inh inactive.
CCn1nc(CC(=O)Nc2nnc(CC(=O)N3CCCC3)s2)c2ccccc2c1=O was read as FXIIa inh inactive and FXIa single inh 66.
Screening CCOC(=O)C1CCCN(Cc2ccc(OCC)cc2)C1 (stereo not drawn) returned FXIIa inh inactive and FXIa single inh inactive.
`COc1ccc(/C=N/n2c(C)cc(C)c(C(N)=O)c2=O)cc1` gave FXIIa inh inactive and FXIa single inh inactive.
`O=S(=O)(N1CCOCC1)n1cnc2ccccc21` gave FXIIa inh inactive and FXIa single inh inactive.
O=C(CSc1ncn[nH]1)NCCOc1ccccc1 was read as FXIIa inh inactive and FXIa single inh inactive.
